Experimental findings from PubChem BioAssay are described below.

Assay [1] is described as follows: small molecules captured by biotinylated probe aFSTL3 – biochemical, small-molecule microarray, fluorescence 635/667, stem cell growth factor project, primary screen (AID 1064).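 Note: measures binding of the biotinylated anti-FSTL3 antibody to printed compounds.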 The following applies: higher = more signal.
Assay [2] can be described thus: binders from COS7 lysate, DM2A8 probe, primary screen, torsin A project, cell lysate, small-molecule microarray, fluorescence 635/667 (AID 1065). The following applies: higher = more signal, COS7 lysate expressing mutant human TOR1A.
A short description of assay [3]: small molecules captured by biotinylated probe aFGF2 – biochemical, small-molecule microarray, fluorescence 635/667, stem cell growth factor project, primary screen (AID 1067).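 Note: measures binding of biotinylated aFGF2 protein to printed compounds on slides; z-score merges feature fluorescence and signal-to-noise across triplicate slides.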 The settings on record: higher = more signal.
Assay [4] can be described thus: small molecules captured by biotinylated probe aFGF10 – biochemical, small-molecule microarray, fluorescence 635/667, stem cell growth factor project, primary screen (AID 1071).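 Note: score merges 667 nm spot intensity and signal to noise from triplicate slides.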 The following applies: higher = more signal.
Assay [5] concerns the target Neurogenic locus notch homolog protein 2 (Homo sapiens) (UniProt Q04721). The experiment in a line: small molecules binding Notch2 protein – biochemical, small-molecule microarray, 635 nm fluorescence, stem cell growth factors, primary screen (AID 1073). The following applies: higher = more signal.
The target of assay [6] is Pro-neuregulin-1, membrane-bound isoform (Homo sapiens) (UniProt Q02297). The experiment in a line: small molecules binding neuregulin-1 protein – biochemical, small-molecule microarray, fluorescence 635/667, psychiatric disease protein project, primary screen (AID 1075).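 Note: score combines 667 nm spot fluorescence with signal to noise.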 The following applies: NRG1 binding, 635 nm fluorescence, higher = more signal.
Chain of Pro-neuregulin-1, membrane-bound isoform (Homo sapiens) (Q02297 whole entry, looked up, the tested form may be a part, canonical isoform): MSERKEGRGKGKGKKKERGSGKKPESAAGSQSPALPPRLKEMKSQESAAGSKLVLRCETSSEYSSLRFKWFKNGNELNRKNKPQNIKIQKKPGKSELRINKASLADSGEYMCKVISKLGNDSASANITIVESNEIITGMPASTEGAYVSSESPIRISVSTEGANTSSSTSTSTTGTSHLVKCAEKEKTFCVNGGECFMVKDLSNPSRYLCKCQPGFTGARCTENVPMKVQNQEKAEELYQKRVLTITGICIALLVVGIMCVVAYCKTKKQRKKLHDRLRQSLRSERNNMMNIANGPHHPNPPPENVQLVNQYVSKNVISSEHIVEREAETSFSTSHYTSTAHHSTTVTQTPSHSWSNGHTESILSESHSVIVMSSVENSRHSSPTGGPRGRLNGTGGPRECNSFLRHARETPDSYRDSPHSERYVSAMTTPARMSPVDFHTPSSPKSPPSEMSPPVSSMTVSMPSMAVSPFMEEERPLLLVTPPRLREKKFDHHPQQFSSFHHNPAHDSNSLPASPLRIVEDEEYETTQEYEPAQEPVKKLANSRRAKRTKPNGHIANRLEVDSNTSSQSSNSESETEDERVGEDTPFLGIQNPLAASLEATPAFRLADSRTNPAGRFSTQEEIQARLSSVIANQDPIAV
Assay [7] concerns Neuregulin-1 EGF-like domain. The assay is described as follows: small molecules binding NRG1 EGF domain – biochemical, small-molecule microarray, 635 nm fluorescence, primary screen (AID 1081).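 Note: binding of the protein to compounds printed on small-molecule microarray slides.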 The settings on record: higher = more signal.
A short description of assay [8]: FRG1 expression reporter modulators in myotubes – cell-based, C2C12 myotubes, firefly/Renilla luciferase, luminescence, FRG1 inhibition for FSHD, primary screen (AID 1084). The settings on record: FRG1 promoter luciferase, higher = more signal, called active from +8 up or from −8 down.
Assay [9] can be described thus: small molecules captured by biotinylated probe aFST – biochemical, small-molecule microarray, fluorescence 635/667, stem cell growth factor project, primary screen (AID 1086).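 Note: score merges 667 nm fluorescence with signal-to-noise of each printed compound spot.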 The settings on record: higher = more signal.
Assay [10] in a line: binders of probe aHhip on microarray, primary screen, stem cell growth factor project, biochemical, small-molecule microarray, fluorescence 635/667 (AID 1087).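 Note: score merges spot fluorescence at 667nm with spot signal to noise ratio.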 The following applies: higher = more signal.
For assay [11], the system named is PRMT1 (protein arginine N-methyltransferase 1). The experiment in a line: small molecules binding arginine methyltransferase PRMT1 – biochemical, small-molecule microarray, 635 nm fluorescence, primary screen (AID 1088).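 Note: binding of Prmt1 protein to compounds spotted on small-molecule microarray slides.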 The following applies: higher = more signal.
Assay [12] is described as follows: growth effects on S. cerevisiae YJM789 – YJM789 clinical isolate, OD600, 24 h, basal, primary screen (AID 1089).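 Note: growth of clinical yeast isolate S. cerevisiae YJM 789 seeded 1000 cells per well; test concentration not given here.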 The following applies: higher = more signal, called active from +8 up or from −8 down.
The nature of assay [13]: S. pombe growth modifiers, basal conditions – strain 972, OD600, 24 h, no modulator, primary screen (AID 1090).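 Note: basal condition with compound alone and no growth modifier present; test concentration not given here.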 The settings on record: S. pombe 972 growth, higher = more signal, called active from +8 up or from −8 down.
Assay [14] in a line: budding yeast growth modifiers under rapamycin – strain BY4716, OD600, 96 h, primary screen (AID 1091). Note: test concentration not given here. The following applies: S. cerevisiae BY4716 + rapamycin, higher = more signal, called active from +8 up or from −8 down.
Assay [15] concerns the target Torsin-1A-interacting protein 2 (Homo sapiens) (UniProt Q8NFQ8). The experiment in a line: small molecules binding lysate-expressed LULL1 – cell lysate, human LULL1 lysate, 635/667 nm fluorescence, primary screen (AID 1092).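 Note: probe is lysate of COS7 cells overexpressing human LULL1; score merges per-feature 667 nm fluorescence with signal-to-noise.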 The following applies: small-molecule microarray, hLULL1 lysate binding, 635 nm fluorescence; higher = more signal.
Assay [16] can be described thus: optical density change of DRC41 E. coli – strain DRC41, OD650, 24 h, E. coli filamentation project, primary screen (AID 1093).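 Note: MC1000 strain lacking acrAB efflux and sulA so SOS filamentation is blocked; test concentration not given here.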 The settings on record: E. coli DRC41 growth, higher = more signal, called active from +8 up or from −8 down.
Assay [17] is described as follows: probe aLefty2 binding to arrayed compounds – biochemical, biotinylated probe, 635/667 nm fluorescence, primary screen (AID 1094).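 Note: score merges spot fluorescence near 667 nm with spot signal-to-noise ratio.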 The following applies: small-molecule microarray, higher = more signal.
In assay [18] the test system is Noggin (protein binding on small-molecule microarray). The assay is described as follows: small molecules binding Noggin protein – biochemical, 635/667 nm fluorescence, primary screen (AID 1095).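 Note: score merges 667 nm feature fluorescence with signal to noise over triplicate slides.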 The settings on record: 635 nm fluorescence, higher = more signal.
The target of assay [19] is Neurogenic locus notch homolog protein 3 (Homo sapiens) (UniProt Q9UM47). The assay is described as follows: small molecules binding NOTCH3 protein – biochemical, 635/667 nm fluorescence, primary screen (AID 1096). The settings on record: small-molecule microarray, 635 nm fluorescence, higher = more signal.
Assay [20] in a line: probe aEGFR binding to arrayed compounds – biochemical, biotinylated probe, 635/667 nm fluorescence, primary screen (AID 1097).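 Note: probe is a biotinylated anti-EGFR antibody binding compounds printed on slides; score combines fluorescence near 667 nm and signal to noise of each spot.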 The following applies: small-molecule microarray, higher = more signal.

The source made the active and inactive calls.

Chain of Torsin-1A-interacting protein 2 (Homo sapiens) (Q8NFQ8 whole entry, looked up): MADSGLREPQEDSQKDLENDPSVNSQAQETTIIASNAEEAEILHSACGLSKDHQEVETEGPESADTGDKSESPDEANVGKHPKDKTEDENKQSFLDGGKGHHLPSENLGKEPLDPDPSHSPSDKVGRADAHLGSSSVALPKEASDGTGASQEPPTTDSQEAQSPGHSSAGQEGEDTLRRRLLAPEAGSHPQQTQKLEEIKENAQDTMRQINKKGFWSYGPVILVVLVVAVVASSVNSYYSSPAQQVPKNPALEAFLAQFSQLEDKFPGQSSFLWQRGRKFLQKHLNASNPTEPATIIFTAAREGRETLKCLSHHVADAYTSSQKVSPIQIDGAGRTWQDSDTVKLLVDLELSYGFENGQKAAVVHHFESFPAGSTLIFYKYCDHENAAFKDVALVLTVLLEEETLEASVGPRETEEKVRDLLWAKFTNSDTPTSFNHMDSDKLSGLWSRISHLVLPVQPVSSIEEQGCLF
Chain of Neurogenic locus notch homolog protein 2 (Homo sapiens) (Q04721 whole entry, looked up, canonical isoform): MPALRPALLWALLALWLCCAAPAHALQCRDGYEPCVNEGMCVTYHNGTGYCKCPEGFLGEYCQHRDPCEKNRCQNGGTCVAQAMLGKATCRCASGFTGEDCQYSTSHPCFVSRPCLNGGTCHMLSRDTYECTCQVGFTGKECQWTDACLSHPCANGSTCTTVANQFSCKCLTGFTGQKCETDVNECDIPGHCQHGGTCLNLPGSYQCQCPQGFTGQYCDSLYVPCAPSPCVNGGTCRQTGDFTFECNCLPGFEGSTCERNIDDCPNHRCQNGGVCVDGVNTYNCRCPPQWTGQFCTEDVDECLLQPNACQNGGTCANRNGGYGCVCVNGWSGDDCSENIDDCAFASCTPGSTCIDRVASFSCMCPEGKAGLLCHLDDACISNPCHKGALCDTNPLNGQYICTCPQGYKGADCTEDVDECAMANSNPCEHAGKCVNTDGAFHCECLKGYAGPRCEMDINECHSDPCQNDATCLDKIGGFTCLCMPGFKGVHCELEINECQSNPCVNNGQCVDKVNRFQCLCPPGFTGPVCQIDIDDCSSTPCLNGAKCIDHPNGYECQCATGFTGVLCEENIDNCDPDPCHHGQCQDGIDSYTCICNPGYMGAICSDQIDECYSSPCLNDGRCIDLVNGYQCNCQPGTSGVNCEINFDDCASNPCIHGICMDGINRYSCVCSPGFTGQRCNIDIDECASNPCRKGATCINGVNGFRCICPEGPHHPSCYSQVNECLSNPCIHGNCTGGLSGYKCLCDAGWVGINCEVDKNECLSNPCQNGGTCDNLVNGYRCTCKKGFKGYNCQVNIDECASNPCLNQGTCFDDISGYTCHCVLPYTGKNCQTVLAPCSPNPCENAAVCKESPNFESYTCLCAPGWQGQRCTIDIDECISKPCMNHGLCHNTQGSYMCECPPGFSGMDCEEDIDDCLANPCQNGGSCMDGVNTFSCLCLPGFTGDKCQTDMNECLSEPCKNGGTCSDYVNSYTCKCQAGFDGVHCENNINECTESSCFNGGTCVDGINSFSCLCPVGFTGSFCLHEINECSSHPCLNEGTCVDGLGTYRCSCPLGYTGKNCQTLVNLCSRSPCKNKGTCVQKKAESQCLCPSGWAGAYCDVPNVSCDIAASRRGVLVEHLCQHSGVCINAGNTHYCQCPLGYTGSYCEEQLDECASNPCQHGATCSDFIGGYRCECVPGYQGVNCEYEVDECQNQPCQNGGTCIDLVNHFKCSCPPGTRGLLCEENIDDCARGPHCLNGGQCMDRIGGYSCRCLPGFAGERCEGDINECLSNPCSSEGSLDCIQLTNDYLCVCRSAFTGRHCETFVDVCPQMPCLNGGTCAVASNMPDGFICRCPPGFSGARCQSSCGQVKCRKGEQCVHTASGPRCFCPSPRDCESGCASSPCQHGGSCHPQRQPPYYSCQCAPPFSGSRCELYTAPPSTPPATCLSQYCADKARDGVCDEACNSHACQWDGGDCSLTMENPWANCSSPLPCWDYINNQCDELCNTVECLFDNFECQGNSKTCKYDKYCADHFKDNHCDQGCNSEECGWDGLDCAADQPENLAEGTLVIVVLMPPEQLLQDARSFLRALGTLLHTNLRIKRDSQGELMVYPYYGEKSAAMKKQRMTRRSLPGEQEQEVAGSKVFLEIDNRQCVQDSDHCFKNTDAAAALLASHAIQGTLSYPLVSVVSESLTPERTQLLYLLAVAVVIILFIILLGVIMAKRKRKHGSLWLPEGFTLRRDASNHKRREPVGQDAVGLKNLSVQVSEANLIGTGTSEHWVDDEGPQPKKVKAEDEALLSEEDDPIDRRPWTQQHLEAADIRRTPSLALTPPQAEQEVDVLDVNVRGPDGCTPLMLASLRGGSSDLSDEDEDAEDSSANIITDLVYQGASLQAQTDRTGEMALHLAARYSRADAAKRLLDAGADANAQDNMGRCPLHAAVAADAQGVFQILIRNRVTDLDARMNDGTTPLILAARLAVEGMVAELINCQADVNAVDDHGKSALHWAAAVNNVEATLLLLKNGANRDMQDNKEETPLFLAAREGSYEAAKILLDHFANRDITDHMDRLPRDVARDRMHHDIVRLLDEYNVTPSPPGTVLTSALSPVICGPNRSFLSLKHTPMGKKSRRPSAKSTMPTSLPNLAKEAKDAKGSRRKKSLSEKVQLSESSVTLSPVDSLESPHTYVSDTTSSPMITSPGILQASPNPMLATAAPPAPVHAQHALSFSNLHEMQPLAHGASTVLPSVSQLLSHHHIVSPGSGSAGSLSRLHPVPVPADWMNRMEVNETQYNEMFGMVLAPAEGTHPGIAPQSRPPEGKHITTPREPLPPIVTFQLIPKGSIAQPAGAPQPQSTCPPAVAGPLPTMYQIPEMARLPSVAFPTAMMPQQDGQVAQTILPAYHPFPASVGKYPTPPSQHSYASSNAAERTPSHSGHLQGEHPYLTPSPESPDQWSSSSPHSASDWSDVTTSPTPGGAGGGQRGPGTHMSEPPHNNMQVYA

As to `C=C(/C=C/CNS(=O)(=O)c1ccc(C)cc1)[C@H](O)[C@H]1CCCN1S(=O)(=O)c1ccccc1[N+](=O)[O-]`, the composite z-score is -0.402 in assay [1]; 0.578 in assay [2]; -0.0817 in assay [3]; 0.395 in assay [4]; 0.324 in assay [5]; 0.211 in [6]. Besides, the composite z-score in assay [7] was 0.0706; in [9] it was 0.279; in assay [10], 0.0373; in assay [11], 0.13; in [15], -0.271; in assay [17] it was -0.0948. Also, the composite z-score in assay [18] is 1.3; in [19], 0.291; in assay [20], 0.0408. Further, the z-score was -4.12 (inactive) in [8]; 1.27 (inactive) in [12]; 0.24 (inactive) in [13]; 1.72 (inactive) in [14]; 0.913 (inactive) in assay [16].
On to `CC(C)C(CO)N1C(=O)[C@]2(C)C3C(=O)OCCC/C=C\[C@H]3OC23C=CCN(c2ccc(Cl)cc2)C(=O)[C@@H]13` (stereo not given in full), for which the composite z-score was 0.0972 in assay [1]; -0.481 in assay [2]; -0.101 in assay [3]; -0.17 in [4]; -0.689 in assay [5]; 0.344 in [6]. The composite z-score in assay [7] was 1.11; in assay [9], 0.0043; in [10] it was -0.0994; in assay [11], 0.88; in [15], 3.28; in assay [17], -0.0458. Besides, the composite z-score in assay [18] is -0.608; in assay [19] it was 0.0253; in [20], -0.155. The z-score in [8] was 0.0186 (inactive); in assay [12], -0.579 (inactive); in assay [13], -1.14 (inactive); in assay [14] it was -0.268 (inactive); in [16], -0.718 (inactive).
On to `C=C(C(=O)CC[C@H](OC(=O)c1cccnc1)c1ccc(CO)o1)C(C)C`, for which the composite z-score in assay [1] is -0.201; in assay [2], 0.674; in [3], -0.0415; in assay [4], 0.467; in assay [5], 0.355; in [6], 0.904. Besides, the composite z-score is 1.25 in assay [7]; 0.28 in [9]; -0.121 in assay [10]; 1.51 in assay [11]; 1.34 in assay [15]; 0.152 in assay [17]. For the same molecule, the composite z-score in assay [18] is 1.02; in assay [19], 0.623; in assay [20], 0.0504. Further, the z-score was 0.0619 (inactive) in assay [8]; -1.23 (inactive) in assay [12]; -0.796 (inactive) in [13]; -0.719 (inactive) in assay [14]; -0.605 (inactive) in [16].
Turning to `O=C1O[C@@H](c2ccccc2)[C@@H](c2ccccc2)N2[C@@H](c3ccc(O)cc3)[C@]3(C(=O)Nc4ccc(C#CCCO)cc43)[C@@H](C(=O)NC[C@H](O)c3ccccc3)[C@H]12`, the composite z-score is 0.239 in [1]; 0.762 in [2]; -0.206 in assay [3]; -0.812 in [4]; -0.724 in assay [5]; 0.381 in assay [6]. Besides, the composite z-score in [7] was 1; in assay [9], -0.0873; in assay [10], -0.134; in [11], 0.581; in assay [15], 2.9; in [17], -0.112. Moreover, the composite z-score in assay [18] is 1.11; in [19], -0.494; in [20], -0.202. Further, the z-score in [8] is -0.233 (inactive); in assay [12] it was 0.235 (inactive); in assay [13], -0.137 (inactive); in assay [14], 0.914 (inactive); in assay [16], 0.231 (inactive).
Turning to `CC(C)C(=C=CC[C@@H](O)c1ccccc1OCCO)C[C@@H](O)COCc1ccccc1`, the composite z-score was -0.248 in assay [1]; 0.399 in [2]; -0.072 in [3]; 0.729 in assay [4]; 0.429 in assay [5]; 1.13 in assay [6]. Moreover, the composite z-score in assay [7] is 0.865; in assay [9], 0.592; in assay [10] it was -0.199; in assay [11] it was 1.29; in [15], 1.16; in [17], -0.139. In addition, the composite z-score was 1.24 in [18], 0.388 in assay [19] and 0.001 in [20]. The z-score was -3.84 (inactive) in assay [8]; -19.2 (active) in [12]; -20.5 (active) in assay [13]; -3.68 (inactive) in [14]; 1.44 (inactive) in assay [16].
